# In all, about 5,500 compounds went through this assay and about 2,000 (36%) were called active. Roughly 18% stayed inconclusive and do not appear here. This is one part of the list. Values without a mark were called inactive. Rule as the data show it: active = normalized growth mostly below about 0.91 (no sharp cut-off); inconclusive = no clear call, values can overlap the other calls; inactive = mostly above about 0.92.
# Experiment: chemical genetic growth profiling, strain panel (AID 1159580);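 also: tested at 20 µM; growth read once vehicle control cultures reached saturation at 30 °C; 1 = growth at the plate median or of vehicle wells; lower values mean less growth of the strain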
# Conditions: growth OD
# [1] = S. cerevisiae deletion strains, locus YAL013W, strain DEP1, stronger effect = lower value
# [2] = S. cerevisiae deletion strains, locus YBR229C, strain ROT2, stronger effect = lower value
# [3] = S. cerevisiae deletion strains, locus YCL061C, strain MRC1, stronger effect = lower value
# [4] = S. cerevisiae deletion strains, locus YDL101C, strain DUN1, stronger effect = lower value
# [5] = S. cerevisiae deletion strains, locus YDR150W, strain NUM1, stronger effect = lower value
# [6] = S. cerevisiae deletion strains, locus YEL061C, strain CIN8, stronger effect = lower value
# [7] = S. cerevisiae deletion strains, locus YGR078C, strain PAC10, stronger effect = lower value
# [8] = S. cerevisiae deletion strains, locus YHR030C, strain SLT2, stronger effect = lower value
# [9] = S. cerevisiae deletion strains, locus YHR087W, strain rtc3, stronger effect = lower value
# [10] = S. cerevisiae deletion strains, locus YJR043C, strain POL32, stronger effect = lower value
# [11] = S. cerevisiae deletion strains, locus YJR075W, strain HOC1, stronger effect = lower value
# [12] = S. cerevisiae deletion strains, locus YLR039C, strain RIC1, stronger effect = lower value
# [13] = S. cerevisiae deletion strains, locus YLR058C, strain SHM2 (second series), stronger effect = lower value
# [14] = S. cerevisiae deletion strains, locus YLR085C, strain ARP6, stronger effect = lower value
# [15] = S. cerevisiae deletion strains, locus YLR262C, strain YPT6, stronger effect = lower value
# [16] = S. cerevisiae deletion strains, locus YML094W, strain GIM5, stronger effect = lower value
# [17] = S. cerevisiae deletion strains, locus YMR219W, strain ESC1, stronger effect = lower value
# [18] = S. cerevisiae deletion strains, locus YMR263W, strain SAP30, stronger effect = lower value
# [19] = S. cerevisiae deletion strains, locus YNL128W, strain TEP1, stronger effect = lower value
# [20] = S. cerevisiae deletion strains, locus YNL153C, strain GIM3, stronger effect = lower value
# [21] = S. cerevisiae deletion strains, locus YNL298W, strain CLA4 (second series), stronger effect = lower value
# [22] = S. cerevisiae deletion strains, locus YNL322C, strain KRE1, stronger effect = lower value
# [23] = S. cerevisiae deletion strains, locus YNR030W, strain Alg12, stronger effect = lower value
# [24] = S. cerevisiae deletion strains, locus YOL006C, strain TOP1, stronger effect = lower value
# [25] = S. cerevisiae deletion strains, locus YPL055C, strain LGE1, stronger effect = lower value
# [26] = S. cerevisiae deletion strains, locus YPL241C, strain CIN2, stronger effect = lower value
# [27] = S. cerevisiae deletion strains, locus YPR135W, strain CTF4, stronger effect = lower value
# [28] = S. cerevisiae strains, strain wild type, stronger effect = lower value
# [29] = S. cerevisiae deletion strains, locus YGR229C, strain SMI1, stronger effect = lower value
compound,measurement,setting,value
COc1cc(C(F)(F)F)cc(C(F)(F)F)c1C(=O)Nc1cc(C(F)(F)F)cc(C(F)(F)F)c1,normalized growth,[1],1.03
same,normalized growth,[2],1.02
same,normalized growth,[3],1.02
same,normalized growth,[4],1.04
same,normalized growth,[5],1
same,normalized growth,[6],1.01
same,normalized growth,[7],1.01
same,normalized growth,[8],1.11
same,normalized growth,[9],1.04
same,normalized growth,[10],1.01
same,normalized growth,[11],1
same,normalized growth,[12],1.03
same,normalized growth,[13],0.998
same,normalized growth,[14],1.03
same,normalized growth,[15],1.01
same,normalized growth,[16],1.08
same,normalized growth,[17],1.01
same,normalized growth,[18],1.01
same,normalized growth,"S. cerevisiae deletion strains, locus YMR307W, strain GAS1, stronger effect = lower value",1.01
same,normalized growth,[19],1
same,normalized growth,[20],1.01
same,normalized growth,[21],1.03
same,normalized growth,[22],1.01
same,normalized growth,[23],1.03
same,normalized growth,[24],1.09
same,normalized growth,[25],1.07
same,normalized growth,[26],1.06
same,normalized growth,[27],1.1
same,normalized growth,[28],1.01
COc1ccc(NC(=O)c2cc(C(F)(F)F)cc(C(F)(F)F)c2)cn1,normalized growth,[1],0.964
same,normalized growth,[2],0.938
same,normalized growth,[3],0.968
same,normalized growth,[4],0.928
same,normalized growth,[5],1.05
same,normalized growth,[6],0.942
same,normalized growth,[7],0.92 (active)
same,normalized growth,[29],0.959
same,normalized growth,[8],0.826
same,normalized growth,[9],0.925
same,normalized growth,[10],0.959
same,normalized growth,[11],0.893
same,normalized growth,"S. cerevisiae deletion strains, locus YKL190W, strain CNB1, stronger effect = lower value",0.947
same,normalized growth,[12],0.539 (active)
same,normalized growth,[13],0.926 (active)
same,normalized growth,[14],0.781
same,normalized growth,[15],0.636 (active)
same,normalized growth,[16],0.927
same,normalized growth,[17],0.949
same,normalized growth,[18],0.98
same,normalized growth,[19],0.953
same,normalized growth,[20],0.983
same,normalized growth,[21],0.895
same,normalized growth,[22],0.938 (active)
same,normalized growth,[23],0.9
same,normalized growth,[24],0.867
same,normalized growth,[25],0.963
same,normalized growth,[26],0.908
same,normalized growth,[27],0.611 (active)
same,normalized growth,[28],0.931
CC(=O)OCC1=C(C(=O)O)N2C(=O)C(NC(=O)CSc3ccncc3)C2SC1 (stereo not given),normalized growth,"S. cerevisiae deletion strains, locus YAL040C, strain CLN3, stronger effect = lower value",0.974
same,normalized growth,"S. cerevisiae deletion strains, locus YCL061C, strain MRC1 (second series), stronger effect = lower value",0.991
same,normalized growth,"S. cerevisiae deletion strains, locus YER002W, strain NOP16, stronger effect = lower value",1.02
same,normalized growth,[29],0.99
same,normalized growth,[18],0.974
same,normalized growth,"S. cerevisiae deletion strains, locus YNL175C, strain NOP13, stronger effect = lower value",1
same,normalized growth,"S. cerevisiae deletion strains, locus YNL197C, strain WHI3, stronger effect = lower value",1
same,normalized growth,"S. cerevisiae deletion strains, locus YNL224C, strain SQS1, stronger effect = lower value",1
same,normalized growth,"S. cerevisiae deletion strains, locus YOR083W, strain WHI5 (second series), stronger effect = lower value",1.02
same,normalized growth,[25],1.01
Cc1ccc(/C=C2\CSc3ccc(F)cc3C2=O)cc1,normalized growth,"S. cerevisiae deletion strains, locus YAR019C, strain CDC15, stronger effect = lower value",0.942
same,normalized growth,"S. cerevisiae deletion strains, locus YBL105C, strain PKC1, stronger effect = lower value",0.955
same,normalized growth,"S. cerevisiae deletion strains, locus YBR135W, strain CKS1, stronger effect = lower value",0.953
same,normalized growth,"S. cerevisiae deletion strains, locus YBR136W, strain MEC1, stronger effect = lower value",0.953
same,normalized growth,"S. cerevisiae deletion strains, locus YBR160W, strain CDC28, stronger effect = lower value",0.959
same,normalized growth,"S. cerevisiae deletion strains, locus YDL017W, strain CDC7, stronger effect = lower value",0.958
same,normalized growth,"S. cerevisiae deletion strains, locus YDL028C, strain MPS1, stronger effect = lower value",0.932
same,normalized growth,[4],0.971
same,normalized growth,"S. cerevisiae deletion strains, locus YDL108W, strain KIN28, stronger effect = lower value",0.93
same,normalized growth,"S. cerevisiae deletion strains, locus YDL132W, strain cdc53, stronger effect = lower value",0.937
same,normalized growth,"S. cerevisiae deletion strains, locus YDL214C, strain PRR2, stronger effect = lower value",0.892
same,normalized growth,"S. cerevisiae deletion strains, locus YDR052C, strain DBF4, stronger effect = lower value",0.972
same,normalized growth,"S. cerevisiae deletion strains, locus YDR054C, strain cdc34, stronger effect = lower value",0.94
same,normalized growth,"S. cerevisiae deletion strains, locus YDR226W, strain ADK1, stronger effect = lower value",0.952
same,normalized growth,"S. cerevisiae deletion strains, locus YDR477W, strain SNF1, stronger effect = lower value",0.892
same,normalized growth,"S. cerevisiae deletion strains, locus YER123W, strain YCK3, stronger effect = lower value",0.864
same,normalized growth,"S. cerevisiae deletion strains, locus YER133W, strain GLC7, stronger effect = lower value",0.902
same,normalized growth,"S. cerevisiae deletion strains, locus YFL009W, strain cdc4, stronger effect = lower value",0.904
same,normalized growth,"S. cerevisiae deletion strains, locus YFL029C, strain CAK1, stronger effect = lower value",0.946
same,normalized growth,"S. cerevisiae deletion strains, locus YFR003C, strain YPI1, stronger effect = lower value",0.954
same,normalized growth,"S. cerevisiae deletion strains, locus YFR019W, strain FAB1, stronger effect = lower value",0.934
same,normalized growth,"S. cerevisiae deletion strains, locus YFR028C, strain CDC14, stronger effect = lower value",0.935
same,normalized growth,"S. cerevisiae deletion strains, locus YGR040W, strain KSS1, stronger effect = lower value",0.889
same,normalized growth,"S. cerevisiae deletion strains, locus YGR052W, strain FMP48, stronger effect = lower value",0.91
same,normalized growth,"S. cerevisiae deletion strains, locus YGR092W, strain DBF2, stronger effect = lower value",0.86
same,normalized growth,[8],0.706 (active)
same,normalized growth,"S. cerevisiae deletion strains, locus YHR079C, strain IRE1, stronger effect = lower value",0.856
same,normalized growth,"S. cerevisiae deletion strains, locus YHR082C, strain KSP1, stronger effect = lower value",0.915
same,normalized growth,"S. cerevisiae deletion strains, locus YHR205W, strain SCH9, stronger effect = lower value",0.845
same,normalized growth,"S. cerevisiae deletion strains, locus YIL147C, strain SLN1, stronger effect = lower value",0.953
same,normalized growth,"S. cerevisiae deletion strains, locus YJL095W, strain BCK1, stronger effect = lower value",0.859
same,normalized growth,"S. cerevisiae deletion strains, locus YJL128C, strain PBS2, stronger effect = lower value",0.888
same,normalized growth,"S. cerevisiae deletion strains, locus YJL157C, strain FAR1, stronger effect = lower value",0.906
same,normalized growth,"S. cerevisiae deletion strains, locus YJR016C, strain ILV3, stronger effect = lower value",0.956
same,normalized growth,"S. cerevisiae deletion strains, locus YJR066W, strain TOR1 (second series), stronger effect = lower value",0.869
same,normalized growth,"S. cerevisiae deletion strains, locus YJR066W, strain TOR1, stronger effect = lower value",0.862
same,normalized growth,"S. cerevisiae deletion strains, locus YKL048C, strain ELM1, stronger effect = lower value",0.92
same,normalized growth,"S. cerevisiae deletion strains, locus YKL067W, strain YNK1, stronger effect = lower value",0.885
same,normalized growth,"S. cerevisiae deletion strains, locus YKL101W, strain HSL1, stronger effect = lower value",0.895
same,normalized growth,"S. cerevisiae deletion strains, locus YKL193C, strain SDS22, stronger effect = lower value",0.938
same,normalized growth,"S. cerevisiae deletion strains, locus YKL203C, strain TOR2, stronger effect = lower value",0.985
same,normalized growth,"S. cerevisiae deletion strains, locus YLR113W, strain HOG1, stronger effect = lower value",0.697 (active)
same,normalized growth,"S. cerevisiae deletion strains, locus YLR133W, strain CKI1, stronger effect = lower value",0.915
same,normalized growth,"S. cerevisiae deletion strains, locus YLR403W, strain SFP1, stronger effect = lower value",0.898
same,normalized growth,"S. cerevisiae deletion strains, locus YML070W, strain DAK1, stronger effect = lower value",0.882
same,normalized growth,"S. cerevisiae deletion strains, locus YMR001C, strain CDC5, stronger effect = lower value",0.944
same,normalized growth,"S. cerevisiae deletion strains, locus YMR205C, strain PFK2 (second series), stronger effect = lower value",0.911
same,normalized growth,"S. cerevisiae deletion strains, locus YMR277W, strain FCP1, stronger effect = lower value",0.923
same,normalized growth,"S. cerevisiae deletion strains, locus YNL006W, strain LST8, stronger effect = lower value",0.952
same,normalized growth,"S. cerevisiae deletion strains, locus YNL020C, strain ARK1, stronger effect = lower value",0.915
same,normalized growth,"S. cerevisiae deletion strains, locus YNL161W, strain CBK1, stronger effect = lower value",0.955
same,normalized growth,"S. cerevisiae deletion strains, locus YNL183C, strain NPR1, stronger effect = lower value",0.903
same,normalized growth,"S. cerevisiae deletion strains, locus YNL207W, strain RIO2, stronger effect = lower value",0.945
same,normalized growth,"S. cerevisiae deletion strains, locus YNL222W, strain SSU72, stronger effect = lower value",0.937
same,normalized growth,"S. cerevisiae deletion strains, locus YNL307C, strain MCK1 (second series), stronger effect = lower value",0.85
same,normalized growth,"S. cerevisiae deletion strains, locus YOL078W, strain AVO1, stronger effect = lower value",0.945
same,normalized growth,"S. cerevisiae deletion strains, locus YOL136C, strain PFK27, stronger effect = lower value",0.881
same,normalized growth,"S. cerevisiae deletion strains, locus YOR061W, strain CKA2, stronger effect = lower value",0.887
same,normalized growth,"S. cerevisiae deletion strains, locus YOR119C, strain RIO1, stronger effect = lower value",0.932
same,normalized growth,"S. cerevisiae deletion strains, locus YOR231W, strain MKK1, stronger effect = lower value",0.835
same,normalized growth,"S. cerevisiae deletion strains, locus YOR329C, strain SCD5, stronger effect = lower value",0.956
same,normalized growth,"S. cerevisiae deletion strains, locus YPL031C, strain PHO85, stronger effect = lower value",0.896
same,normalized growth,"S. cerevisiae deletion strains, locus YPL153C, strain RAD53, stronger effect = lower value",0.888
same,normalized growth,"S. cerevisiae deletion strains, locus YPL204W, strain HRR25, stronger effect = lower value",0.876
same,normalized growth,"S. cerevisiae deletion strains, locus YPL209C, strain IPL1, stronger effect = lower value",0.952
same,normalized growth,"S. cerevisiae deletion strains, locus YPL256C, strain CLN2, stronger effect = lower value",0.831 (active)
same,normalized growth,"S. cerevisiae deletion strains, locus YPR025C, strain CCL1, stronger effect = lower value",0.958
same,normalized growth,"S. cerevisiae deletion strains, locus YPR106W, strain ISR1, stronger effect = lower value",0.952
same,normalized growth,"S. cerevisiae deletion strains, locus YPR111W, strain DBF20, stronger effect = lower value",0.916
same,normalized growth,"S. cerevisiae deletion strains, strain NNK1, stronger effect = lower value",0.946
same,normalized growth,"S. cerevisiae deletion strains, strain TSCII, stronger effect = lower value",0.942
